Experimental data as given in PubChem BioAssay (NCATS).
Where “and” joins values, the source holds several entries; their conditions need not be identical. Identical values can stand only once. Records with an inconclusive call do not appear. Calls of active or inactive are those of the source. Unless noted, the call rests on the fitted dose curve; in most records, active means well fitted curve in the direction sought with a large enough effect; inconclusive means small, poorly fitted or top-dose-only effect, or another doubt; inactive means no such curve, though single readings can be large; an effect the other way counts as inactive or inconclusive.

What was measured:
[1] = Cell Viability - HUV-EC-C (AID 542);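 further: cells exposed to compound for 40 hours; on the % scale 0 is the no-effect control and ±100 the full control effect; nearly all actives have a fitted effect of over 35% in size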
Procedure, shortened: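 Decrease in cellular ATP, quantified by luciferase luminescence, reflects toxicity in normal human vascular endothelial HUV-EC-C cells given compound for 40 hr in complete culture medium. Values are AC50s from concentration-response curves.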

[2] = Cell Viability - Renal Proximal Tubule (AID 545);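 further: cells exposed to compound for 40 hours; 0% = DMSO only and -100% = 100 µM tamoxifen; nearly all actives have a fitted effect of over 40% in size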
Procedure, shortened: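 Cytotoxicity is scored as a concentration-dependent drop in cellular ATP in primary rat renal proximal tubule cells exposed for 40 hr. AC50 derives from Hill modelling.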

[3] = Cell Viability - LYMP2-005 (AID 967); further: potency means the concentration at half of the fitted maximal effect
Procedure, shortened: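 qHTS viability screen in LYMP2-005 cells: 24 h at 37 C with compound, ATP luminescence via CellTiter-Glo, AC50 from Hill curves.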

[4] = Cell Viability - LYMP2-011 (AID 969);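 further: 0% = DMSO only and full inhibition = 92 µM tetraoctylammonium bromide; nearly all actives have a fitted effect of over 60% in size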
Procedure, shortened: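 Acute toxicity is scored as a concentration-dependent drop in intracellular ATP of a human lymphoblastoid line after 24 hr treatment. Values are AC50s modeled with the Hill equation.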

[5] = Cell Viability - LYMP2-013 (AID 970);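 further: series mostly up to about 92 µM; 0% = DMSO only and full inhibition = tetraoctylammonium bromide control; nearly all actives have a fitted effect of over 55% in size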
Procedure, shortened: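 Acute toxicity was measured in human lymphoblastoid cells (2500/well) exposed to compound titrations for 24 hr, with ATP luminescence (CellTiter-Glo) as read-out and AC50 fitted by Hill equation.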

[6] = Cell Viability - LYMP2-015 (AID 971); further: nearly all actives have a fitted effect of over 55% in size; further: potency means the concentration at half of the fitted maximal effect
Procedure, shortened: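 Acute toxicity was scored as a concentration-dependent drop in intracellular ATP in lymphoblastoid cells after 24 hr compound exposure in complete medium. Detection used CellTiter-Glo luciferase luminescence.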

[7] = Cell Viability - LYMP2-021 (AID 974);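 further: compound exposure lasts 24 hours at 37 °C; nearly all actives have a fitted effect of over 55% in size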; further: potency means the concentration at half of the fitted maximal effect
Procedure, shortened: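 Concentration-response cytotoxicity in a human lymphoblastoid line: 24 hr treatment at 37 C in complete culture medium, tetraoctylammonium bromide as positive control, luminescent ATP quantitation as viability measure.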

[8] = Cell Viability - LYMP2-023 (AID 975);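 further: cells exposed to compound for 24 hours at 37 °C; nearly all actives have a fitted effect of over 55% in size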; further: potency means the concentration at half of the fitted maximal effect
Procedure, shortened: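 Concentration-dependent drop in intracellular ATP measures acute cytotoxicity in a human lymphoblastoid line treated for 24 hours in complete culture medium. AC50 values are taken from Hill-equation fits of qHTS data.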

[9] = Cell Viability - LYMP2-010 (AID 981); further: potency means the concentration at half of the fitted maximal effect
Procedure, shortened: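 Acute toxicity is scored as a concentration-dependent loss of cellular ATP in human lymphoblastoid cells after 24 hr compound exposure in complete medium. Tetraoctylammonium bromide is the positive control.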

[10] = Cell Viability - LYMP2-020 (AID 986); further: nearly all actives have a fitted effect of over 55% in size; further: potency means the concentration at half of the fitted maximal effect
Procedure, shortened: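 Acute cytotoxicity in a human lymphoblastoid line is scored as a concentration-dependent fall in cellular ATP after 24 hr at 37 C in complete medium. The positive control is tetraoctylammonium bromide, and potency is given as Hill-fit AC50.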

[11] = Cell Viability - LYMP1-002 - Assay at 24 hr (AID 993); further: on the % scale 0 is the no-effect control and ±100 the full control effect
Procedure, shortened: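 qHTS, LYMP1-002 lymphoblastoid, 24 h cpd, 37 C, CellTiter-Glo ATP luminescence; AC50 via Hill eq.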

[12] = target: Peroxisome proliferator-activated receptor delta (Homo sapiens) (UniProt Q03181); assay: qHTS assay for small molecule agonists of peroxisome proliferator-activated receptor delta signaling (AID 588534; calls by dose curve;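 further: 0% = DMSO basal wells and 100% = positive control agonist at 10 µM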)
Peroxisome proliferator-activated receptor delta (Homo sapiens), sequence (Q03181 whole entry, looked up): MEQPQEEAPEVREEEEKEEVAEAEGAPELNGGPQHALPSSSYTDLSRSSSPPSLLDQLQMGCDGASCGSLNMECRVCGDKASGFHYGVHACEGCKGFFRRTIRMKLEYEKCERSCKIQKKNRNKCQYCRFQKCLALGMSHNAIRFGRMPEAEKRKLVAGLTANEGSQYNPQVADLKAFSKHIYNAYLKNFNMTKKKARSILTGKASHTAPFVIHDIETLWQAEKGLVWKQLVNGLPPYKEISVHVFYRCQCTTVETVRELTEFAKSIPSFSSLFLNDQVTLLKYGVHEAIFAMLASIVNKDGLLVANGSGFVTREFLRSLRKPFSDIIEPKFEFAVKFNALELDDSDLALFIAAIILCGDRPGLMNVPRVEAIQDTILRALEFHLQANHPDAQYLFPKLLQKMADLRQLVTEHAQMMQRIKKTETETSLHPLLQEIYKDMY
Procedure, shortened: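 Reporter cells were plated and held 5 hrs at 37 C before compounds were added. After 18 hrs at 37 C, CCF4 dye was loaded for 2 hrs at RT and fluorescence measured.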

[13] = qHTS assay for small molecule agonists of the antioxidant response element (ARE) signaling pathway (AID 651741; active means well fitted activation curve with a large enough effect in the signal ratio; the % refers to the signal ratio; further: potency means the concentration at half of the fitted maximal effect; on activation: % of control where 0% means no effect)
Procedure, shortened: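 Seeding 2,000 ARE-bla HepG2 cells per well preceded a 5 h incubation at 37 C/5% CO2 and a 16 h compound exposure at 37 C. Beta-lactamase reporter activity was then quantified by fluorescence after 2 h with LiveBLAzer B/G FRET substrate.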

[14] = qHTS assay for small molecule activators of the nuclear factor-kappa B (NF-kB) signaling pathway (AID 651749; active means well fitted activation curve with a large enough effect in the signal ratio; the % refers to the signal ratio; further: series mostly up to about 77 µM; % of control where 0% means no effect); conditions: NF-kB-bla ME-180 cells, beta-lactamase FRET ratio, 16 h; stronger effect = higher value
Procedure, shortened: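 Stably transfected ME-180 line; NF-kB response element upstream of beta-lactamase. Treatment: compound or DMSO, 16 hr. Detection: fluorescent FRET substrate.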

[15] = qHTS assay for small molecule antagonists of the retinoid-related orphan receptor gamma (ROR-gamma) signaling pathway - cell viability counter screen (AID 720652; active means well fitted curve in the direction sought with a large enough effect in the repeat runs; an effect the other way counts as inactive or inconclusive;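 further: CHO reporter cells with doxycycline-induced ROR-gamma expression; series mostly up to about 92 µM; compound exposure lasted 16 hr before ATP read; on the % scale 0 is the no-effect control and ±100 the full control effect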)
Procedure, shortened: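 Cytotoxicity is quantified via intracellular ATP (CellTiter-Glo luminescence) in doxycycline-induced CHO ROR response element-luciferase reporter cells treated with compound for 16 hr at 37 C, 5% CO2.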

[16] = target: Nuclear receptor subfamily 1 group I member 2 (Rattus norvegicus) (UniProt Q9R1A7); assay: qHTS assay for small molecule activators of the rat pregnane X receptor (rPXR) signaling pathway (AID 651751; call rule not given here; further: 0% is about no effect); conditions: rPXR reporter cells, luciferase (One-Glo), 24 h
Nuclear receptor subfamily 1 group I member 2 (Rattus norvegicus), sequence (Q9R1A7 whole entry, looked up): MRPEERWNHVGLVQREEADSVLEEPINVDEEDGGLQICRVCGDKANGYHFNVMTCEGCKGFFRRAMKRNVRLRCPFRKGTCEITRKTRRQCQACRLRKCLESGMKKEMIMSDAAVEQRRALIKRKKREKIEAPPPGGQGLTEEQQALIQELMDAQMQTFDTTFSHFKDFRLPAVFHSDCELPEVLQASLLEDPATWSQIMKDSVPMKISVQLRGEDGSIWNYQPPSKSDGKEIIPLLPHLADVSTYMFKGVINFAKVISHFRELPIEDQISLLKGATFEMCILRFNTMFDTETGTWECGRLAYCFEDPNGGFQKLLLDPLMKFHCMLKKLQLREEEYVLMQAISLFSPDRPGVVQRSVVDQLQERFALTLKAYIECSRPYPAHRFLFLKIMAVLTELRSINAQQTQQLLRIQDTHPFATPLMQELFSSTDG

[17] = Cell Viability - LYMP2-002 (AID 977);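 further: series mostly up to about 92 µM; compound exposure lasted 24 h at 37 °C; plate controls were DMSO only for no effect and 92 µM tetraoctylammonium bromide for full effect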
Procedure, shortened: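 Cytotoxicity is scored as concentration-dependent loss of cellular ATP in a human lymphoblastoid line after 24 hr compound treatment at 37 C. AC50 is obtained by modelling concentration-response data with the Hill equation.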

[18] = target: Retinoic acid receptor RXR-alpha (Homo sapiens) (UniProt P19793); assay: qHTS assay for small molecule antagonists of retinoid X receptor alpha signaling (AID 588546; active means well fitted inhibition curve with a large enough effect in the signal ratio, with a control signal flat, not every such curve was filed as active; the % refers to the signal ratio;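 further: cells stimulated with 9-cis-retinoic acid as agonist; on the % scale 0 is the no-effect control and ±100 the full control effect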); conditions: HEK293T RXRa-UAS-bla, beta-lactamase ratio, antagonist mode
Retinoic acid receptor RXR-alpha (Homo sapiens), sequence (P19793 whole entry, looked up): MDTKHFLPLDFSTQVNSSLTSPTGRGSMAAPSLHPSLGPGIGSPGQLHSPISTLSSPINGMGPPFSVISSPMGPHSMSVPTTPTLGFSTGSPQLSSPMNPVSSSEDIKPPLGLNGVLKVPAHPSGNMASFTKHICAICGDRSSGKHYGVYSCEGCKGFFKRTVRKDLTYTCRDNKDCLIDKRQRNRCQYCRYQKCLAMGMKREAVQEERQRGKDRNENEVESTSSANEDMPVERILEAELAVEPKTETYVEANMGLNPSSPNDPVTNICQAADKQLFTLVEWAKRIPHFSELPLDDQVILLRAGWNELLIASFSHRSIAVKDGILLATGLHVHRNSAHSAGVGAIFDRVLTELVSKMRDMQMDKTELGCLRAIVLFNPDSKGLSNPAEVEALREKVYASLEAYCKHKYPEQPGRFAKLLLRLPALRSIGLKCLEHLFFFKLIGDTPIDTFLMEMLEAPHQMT
Procedure, shortened: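 Beta-lactamase reporter inhibition, read as CCF4 fluorescence ratio (ex 405, em 460/530 nm) after 2 h at RT. HEK293T UAS-bla cells, 2500/well, were stimulated with 9-cis-RA at 500 or 100 nM final alongside test compound for 18 h at 37 C.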

[19] = qHTS assay for small molecule activators of the human pregnane X receptor (PXR) signaling pathway (AID 720659; call rule not given here; further: 0% is about no effect)
[20] = Cell Viability - SK-N-SH (AID 435; calls by dose curve;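 further: potency means the concentration at half of the fitted maximal effect; compound exposure lasted 40 h at 37 °C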); conditions: SK-N-SH neuroblastoma cell viability qHTS
Procedure, shortened: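 Cells seeded at 1500 per well and incubated 5 hr at 37 °C. Compound added, then 40 hr at 37 °C. CellTiter-Glo added, 20 min at room temperature, luminescence read.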

CCOP(=S)(OCC)Oc1nc(Cl)c(Cl)cc1Cl
active: Potency [13] 37.6 µM [middle of 4 runs]
inactive: Potency [1] | outcome [2] | Potency [3] | Potency [4] | Potency [5] | Potency [6] | Potency [7] | Potency [8] | Potency [9] | Potency [10] | Potency [11] | outcome [12] | activation [14] -1.28% [middle of 4 runs] | Potency [15] | max response [16] 6.81% [middle of 4 runs]

O=C(O)C(Br)Br
active: Potency [13] 2.98 µM
inactive: Potency [1] | outcome [2] | Potency [4] | Potency [5] | Potency [6] | Potency [7] | Potency [8] | Potency [17] | Potency [9] | Potency [11] | max response [18] 6.61% | activation [14] -1.25% | Potency [15] | max response [16] 1.77% | outcome [19]

CC(C)(C)OOC(=O)c1ccccc1
inactive: Potency [20] > 92 µM | outcome [2] | Potency [3] | Potency [4] | Potency [5] | Potency [7] | Potency [8] | Potency [17] | Potency [10] | Potency [11] | outcome [12] | max response [18] 2.22% and 6.61% | Potency [13] | activation [14] 0.502% and 3.48% | Potency [15] | max response [16] 2.87% and -0.927% | outcome [19]

N#CC(Br)Br
active: Potency [13] 42.2 µM
inactive: Potency [20] > 92 µM | Potency [1] | Potency [3] | outcome [12] | max response [18] 18.7% | activation [14] -1.36% | max response [16] -7.42% | outcome [19]

Brc1ccc(Oc2ccc(Br)cc2Br)c(Br)c1
inactive: Potency [20] > 92 µM | Potency [1] | outcome [2] | Potency [3] | Potency [4] | Potency [5] | Potency [6] | Potency [8] | Potency [17] | Potency [9] | Potency [10] | Potency [11] | activation [14] 0.581%

c1ccc2c(c1)-c1cccc3c1c-2cc1ccccc13
active: Potency [13] 10.6 µM and 6.11 µM

C=CC(=O)OCCO
active: Potency [9] 50.1 µM | Potency [13] 37.6 µM
inactive: Potency [1] | outcome [2] | Potency [8] | Potency [17] | max response [18] 11.3% | activation [14] 0.11% | max response [16] 0.767% | outcome [19]

[C-]1=CC=CC1.[C-]1=CC=CC1.[Cl-].[Cl-].[Ti+4]
inactive: outcome [2]

Nc1ccc(-c2ccc(N)c(Cl)c2)cc1Cl
active: Potency [20] 3.05 µM | Potency [13] 5.31 µM and 12.2 µM
inactive: Potency [3] | Potency [5] | Potency [6] | Potency [7] | Potency [8] | Potency [9] | Potency [10] | Potency [11] | max response [18] -19% and -20.8%

N#C/C=C/C#N
active: Potency [20] 24.4 µM | Potency [3] 25.1 µM | Potency [6] 50.1 µM | Potency [7] 39.8 µM | Potency [8] 39.8 µM | Potency [9] 31.6 µM | Potency [10] 31.6 µM | Potency [13] 37.6 µM
inactive: outcome [2] | Potency [11] | outcome [12] | Potency [15] | max response [16] -4.77% | outcome [19]

O=[N+]([O-])c1cccc(CCl)c1
active: Potency [13] 42.2 µM
inactive: Potency [20] > 92 µM | Potency [5] | Potency [8] | Potency [17] | max response [18] -0.788% | activation [14] 1.19% | max response [16] -4.81% | outcome [19]

Oc1cc(Cl)c(Cl)c(Cl)c1
active: Potency [13] 23.7 µM
inactive: Potency [3] | Potency [6] | Potency [11] | activation [14] -0.357% | max response [16] -2.97% | outcome [19]

Oc1cc(Cl)c(Cl)c(Cl)c1Cl
inactive: Potency [3] | Potency [17] | Potency [9] | Potency [11] | max response [16] -6.73% | outcome [19]
active: Potency [13] 11.9 µM

Clc1ccc(C(c2ccccc2Cl)C(Cl)(Cl)Cl)cc1 (centres undefined)
inactive: Potency [1] | outcome [2] | Potency [3] | Potency [4] | Potency [5] | Potency [6] | Potency [7] | Potency [17] | Potency [10] | Potency [11] | outcome [12] | max response [18] -26% | activation [14] 3.52% and 5.2%
active: Potency [13] 75 µM and 61.1 µM

CN(C)c1ccc(N=Nc2ccccc2)cc1
inactive: Potency [20] > 92 µM | Potency [1] | Potency [4] | Potency [7] | Potency [9] | Potency [10] | Potency [11] | outcome [12] | max response [18] -20.4% | Potency [15]
active: Potency [13] 37.6 µM
